# Experimental data as given in ChEMBL document CHEMBL3988442, “University of Dundee, Small-Polar-MMV Screening Library” (2021).
# For some of these results: Results with a measured potency or affinity are listed apart.
# Experiments:
# Parameters in all cases: scale not given: direction of the effect not stated beside the values
# [1] = molecular target: Protein translocase subunit SecA (Escherichia coli (strain K12)) (UniProt P10408); experiment: Assay to Identify E. coli SecA ATPase Inhibitors; type: functional; conditions: 30 µM
# [2] = molecular target: T1, Ubiquitin-activating enzyme e1, putative (Leishmania donovani (strain BPK282A1)) (UniProt E9BSI1); experiment: Leishmania donovani Ubiquitin Activating Enzyme (LdE1); type: functional; conditions: 30 µM
# T1 sequence (whole entry): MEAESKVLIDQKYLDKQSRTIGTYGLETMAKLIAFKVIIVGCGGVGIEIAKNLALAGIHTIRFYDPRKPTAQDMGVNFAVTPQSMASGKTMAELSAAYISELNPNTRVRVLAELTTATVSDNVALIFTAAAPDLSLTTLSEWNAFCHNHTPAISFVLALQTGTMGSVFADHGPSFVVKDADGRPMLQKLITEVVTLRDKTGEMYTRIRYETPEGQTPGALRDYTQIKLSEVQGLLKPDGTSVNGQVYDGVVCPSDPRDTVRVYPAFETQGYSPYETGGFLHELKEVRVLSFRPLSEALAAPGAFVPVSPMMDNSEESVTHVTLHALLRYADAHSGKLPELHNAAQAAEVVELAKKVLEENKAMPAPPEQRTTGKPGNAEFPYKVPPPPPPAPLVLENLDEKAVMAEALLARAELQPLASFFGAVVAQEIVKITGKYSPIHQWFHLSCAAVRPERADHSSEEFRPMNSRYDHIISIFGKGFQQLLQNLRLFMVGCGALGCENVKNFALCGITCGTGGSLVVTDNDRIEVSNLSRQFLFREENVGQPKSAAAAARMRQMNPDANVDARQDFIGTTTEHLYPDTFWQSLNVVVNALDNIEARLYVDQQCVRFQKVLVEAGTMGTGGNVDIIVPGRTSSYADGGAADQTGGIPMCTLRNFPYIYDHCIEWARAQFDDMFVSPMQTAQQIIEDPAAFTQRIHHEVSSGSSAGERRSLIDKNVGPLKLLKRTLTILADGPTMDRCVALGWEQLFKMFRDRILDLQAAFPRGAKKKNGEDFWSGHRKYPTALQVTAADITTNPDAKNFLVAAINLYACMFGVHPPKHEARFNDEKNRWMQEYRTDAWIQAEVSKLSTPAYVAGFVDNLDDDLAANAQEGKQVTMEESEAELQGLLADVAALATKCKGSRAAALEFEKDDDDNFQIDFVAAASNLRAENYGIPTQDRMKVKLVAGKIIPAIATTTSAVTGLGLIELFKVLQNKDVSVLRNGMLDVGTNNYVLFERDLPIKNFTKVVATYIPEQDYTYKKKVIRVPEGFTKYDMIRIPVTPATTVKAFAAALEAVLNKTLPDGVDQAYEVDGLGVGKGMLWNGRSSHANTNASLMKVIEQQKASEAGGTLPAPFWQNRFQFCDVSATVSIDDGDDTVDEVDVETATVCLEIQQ
# [3] = molecular target: AMP-activated protein kinase, AMPK (Homo sapiens) (UniProt P54646+O43741+P54619+Q9UGJ0+Q9Y478+Q13131+Q9UGI9); experiment: AMP-dependent Kinase enzyme assay. An in vitro enzyme assay that detects ADP turnover that is directly proportional to AMPK activity. This uses naive AMPK that is activated during the assay with MK-8722; type: functional; conditions: 30 µM
# [4] = molecular target: Sialic acid-binding Ig-like lectin 9 (Homo sapiens) (UniProt Q9Y336); experiment: Hs-Siglec9 ALPHAscreen SOP 20170721; conditions: 10 µM
# Trypanosoma cruzi = experiment: Trypanosoma cruzi phosphomannomutase and mannose-1-phosphate guanylyltransferase assay; type: functional; conditions: 10 µM
# [5] = molecular target: T2, Arginase-2, mitochondrial (Homo sapiens) (UniProt P78540); experiment: in vitro enzyme assay to detect the production of urea directly proportional to the activity of Arginase II; type: functional; conditions: 33.3 µM; further: in the data most compounds retested in dose-response had high values
# T2 sequence (whole entry): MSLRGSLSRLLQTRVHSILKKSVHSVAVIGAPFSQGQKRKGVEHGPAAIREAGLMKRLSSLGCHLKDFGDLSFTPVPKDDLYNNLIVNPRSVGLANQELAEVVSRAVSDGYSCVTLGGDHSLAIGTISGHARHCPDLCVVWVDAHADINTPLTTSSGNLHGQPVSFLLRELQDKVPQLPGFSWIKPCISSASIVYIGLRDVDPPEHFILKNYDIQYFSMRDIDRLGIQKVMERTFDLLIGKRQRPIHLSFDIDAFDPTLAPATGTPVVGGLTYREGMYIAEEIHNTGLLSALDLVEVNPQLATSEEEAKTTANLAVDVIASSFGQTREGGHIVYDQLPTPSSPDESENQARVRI
# [6] = molecular target: T3, Proteasome subunit beta (Trypanosoma cruzi) (UniProt O96673); experiment: Trypanosoma cruzi proteasome chymotrypsin-like activity (TcProtChymo) assay.; further: in the data most compounds retested in dose-response had high values; type: functional; conditions: 9.37 µM
# T3 sequence (whole entry): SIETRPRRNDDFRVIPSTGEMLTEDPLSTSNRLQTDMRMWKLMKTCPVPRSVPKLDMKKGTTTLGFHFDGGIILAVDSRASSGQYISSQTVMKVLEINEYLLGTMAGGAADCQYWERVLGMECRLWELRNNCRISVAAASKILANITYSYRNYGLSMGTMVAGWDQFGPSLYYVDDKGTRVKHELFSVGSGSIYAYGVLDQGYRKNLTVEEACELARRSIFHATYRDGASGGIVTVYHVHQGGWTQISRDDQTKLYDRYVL
# Homo sapiens = organism: Homo sapiens; experiment: To identify inhibition of the IFN signalling (Jak-Stat) pathway via expression of an eGFP reporter gene under the control of an IFN-stimulated response element (ISRE) containing MxA promoter.; type: functional; conditions: 30 µM
# [7] = molecular target: T4, Tyrosyl-tRNA synthetase, putative (Trypanosoma cruzi (strain CL Brener)) (UniProt Q4DSP6); experiment: Trypanosoma cruzi tyrosyl tRNA synthetase (TcYRS) _High Tyrosine SOP; type: functional; conditions: 30 µM; further: in the data most compounds retested in dose-response had high values
# T4 sequence (whole entry): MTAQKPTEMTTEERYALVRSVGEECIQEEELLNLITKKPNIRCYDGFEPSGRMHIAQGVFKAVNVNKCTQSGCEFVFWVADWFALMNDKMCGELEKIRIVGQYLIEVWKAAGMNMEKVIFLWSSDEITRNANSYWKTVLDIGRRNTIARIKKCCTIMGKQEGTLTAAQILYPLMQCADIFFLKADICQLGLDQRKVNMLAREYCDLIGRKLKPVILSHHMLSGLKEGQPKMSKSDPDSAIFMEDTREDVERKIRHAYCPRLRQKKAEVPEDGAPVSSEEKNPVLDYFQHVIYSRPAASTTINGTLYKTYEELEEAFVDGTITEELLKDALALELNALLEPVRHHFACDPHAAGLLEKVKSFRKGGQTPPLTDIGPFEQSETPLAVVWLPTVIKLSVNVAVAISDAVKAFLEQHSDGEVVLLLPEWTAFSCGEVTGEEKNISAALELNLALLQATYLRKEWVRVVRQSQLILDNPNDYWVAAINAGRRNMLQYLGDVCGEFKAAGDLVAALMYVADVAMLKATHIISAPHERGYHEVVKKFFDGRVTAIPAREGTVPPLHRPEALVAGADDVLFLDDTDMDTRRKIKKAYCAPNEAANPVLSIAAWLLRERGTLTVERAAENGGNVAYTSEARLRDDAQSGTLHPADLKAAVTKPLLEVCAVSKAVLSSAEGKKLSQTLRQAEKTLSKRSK
# [8] = molecular target: T4, Tyrosyl-tRNA synthetase, putative (Trypanosoma cruzi (strain CL Brener)); experiment: Trypanosoma cruzi tyrosyl tRNA synthetase (TcYRS) SOP; type: functional; conditions: 30 µM
# [9] = molecular target: Chromo domain-containing protein 1 (Saccharomyces cerevisiae (strain ATCC 204508 / S288c) (Baker's yeast)) (UniProt P32657); experiment: ScCHD-1 Enzyme Inhibition Assay; type: functional; conditions: 30 µM; further: in the data most compounds retested in dose-response had high values
# Sequence of Chromo domain-containing protein 1 (Saccharomyces cerevisiae (strain ATCC 204508 / S288c) (Baker's yeast)) (P32657 whole entry, the tested form may be a part): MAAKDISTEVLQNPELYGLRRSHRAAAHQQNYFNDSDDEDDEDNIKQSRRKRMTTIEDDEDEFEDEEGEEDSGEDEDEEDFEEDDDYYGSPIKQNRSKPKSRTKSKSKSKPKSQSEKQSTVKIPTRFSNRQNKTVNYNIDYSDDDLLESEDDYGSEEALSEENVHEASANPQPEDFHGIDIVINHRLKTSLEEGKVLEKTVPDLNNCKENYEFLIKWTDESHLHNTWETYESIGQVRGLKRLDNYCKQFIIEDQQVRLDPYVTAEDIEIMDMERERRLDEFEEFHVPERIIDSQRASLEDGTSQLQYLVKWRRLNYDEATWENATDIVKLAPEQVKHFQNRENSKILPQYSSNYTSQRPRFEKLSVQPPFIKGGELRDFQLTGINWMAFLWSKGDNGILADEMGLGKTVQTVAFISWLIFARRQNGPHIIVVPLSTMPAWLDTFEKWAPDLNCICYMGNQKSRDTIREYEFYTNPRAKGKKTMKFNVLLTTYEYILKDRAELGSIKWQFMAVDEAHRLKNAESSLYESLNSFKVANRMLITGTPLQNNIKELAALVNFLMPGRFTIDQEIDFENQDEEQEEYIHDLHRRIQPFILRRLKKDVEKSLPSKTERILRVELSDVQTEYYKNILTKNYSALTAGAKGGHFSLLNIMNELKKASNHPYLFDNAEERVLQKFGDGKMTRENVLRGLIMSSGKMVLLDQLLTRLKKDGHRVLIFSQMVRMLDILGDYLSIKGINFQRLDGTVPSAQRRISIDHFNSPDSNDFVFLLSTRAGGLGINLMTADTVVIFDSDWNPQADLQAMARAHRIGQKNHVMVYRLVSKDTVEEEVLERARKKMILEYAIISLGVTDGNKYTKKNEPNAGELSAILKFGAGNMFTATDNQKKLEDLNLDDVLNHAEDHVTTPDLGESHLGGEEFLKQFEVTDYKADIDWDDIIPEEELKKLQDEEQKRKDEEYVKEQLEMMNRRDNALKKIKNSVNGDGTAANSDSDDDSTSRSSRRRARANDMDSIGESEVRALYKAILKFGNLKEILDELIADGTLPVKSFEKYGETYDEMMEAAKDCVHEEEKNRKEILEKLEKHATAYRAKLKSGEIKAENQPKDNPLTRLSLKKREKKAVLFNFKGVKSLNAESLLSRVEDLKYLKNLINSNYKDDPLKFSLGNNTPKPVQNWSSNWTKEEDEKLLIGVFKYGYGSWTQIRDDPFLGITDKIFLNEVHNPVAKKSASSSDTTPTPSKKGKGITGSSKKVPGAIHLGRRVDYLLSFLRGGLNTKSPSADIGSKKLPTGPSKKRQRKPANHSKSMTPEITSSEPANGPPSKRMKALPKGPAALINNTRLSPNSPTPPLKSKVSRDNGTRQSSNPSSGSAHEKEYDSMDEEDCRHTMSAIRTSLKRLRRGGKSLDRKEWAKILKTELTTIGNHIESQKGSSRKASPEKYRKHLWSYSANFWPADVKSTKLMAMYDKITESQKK
# Sequence of Protein translocase subunit SecA (Escherichia coli (strain K12)) (P10408 whole entry): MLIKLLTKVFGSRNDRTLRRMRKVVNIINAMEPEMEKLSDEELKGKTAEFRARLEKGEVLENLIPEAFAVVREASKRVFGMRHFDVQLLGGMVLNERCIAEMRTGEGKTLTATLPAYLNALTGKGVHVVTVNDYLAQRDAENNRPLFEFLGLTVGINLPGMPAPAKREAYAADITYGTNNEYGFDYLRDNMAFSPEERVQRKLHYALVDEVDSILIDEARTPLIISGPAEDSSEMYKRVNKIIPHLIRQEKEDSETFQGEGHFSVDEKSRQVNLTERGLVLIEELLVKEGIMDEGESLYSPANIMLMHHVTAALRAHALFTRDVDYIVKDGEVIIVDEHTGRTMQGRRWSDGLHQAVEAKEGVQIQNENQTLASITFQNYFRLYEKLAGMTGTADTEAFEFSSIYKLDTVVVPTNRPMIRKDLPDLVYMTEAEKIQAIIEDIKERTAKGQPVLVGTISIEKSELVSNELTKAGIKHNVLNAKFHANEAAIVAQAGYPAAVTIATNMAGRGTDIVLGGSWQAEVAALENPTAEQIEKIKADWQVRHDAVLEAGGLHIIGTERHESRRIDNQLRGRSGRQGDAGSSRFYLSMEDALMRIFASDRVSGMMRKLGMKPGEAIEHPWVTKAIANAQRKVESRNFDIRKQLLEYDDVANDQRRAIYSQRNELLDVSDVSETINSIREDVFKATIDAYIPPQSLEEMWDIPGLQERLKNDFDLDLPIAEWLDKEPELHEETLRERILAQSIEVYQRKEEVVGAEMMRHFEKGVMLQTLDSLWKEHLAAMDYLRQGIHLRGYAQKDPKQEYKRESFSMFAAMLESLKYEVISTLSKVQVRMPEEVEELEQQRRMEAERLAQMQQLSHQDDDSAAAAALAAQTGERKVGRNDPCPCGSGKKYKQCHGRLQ
# Sequence of Sialic acid-binding Ig-like lectin 9 (Homo sapiens) (Q9Y336 whole entry): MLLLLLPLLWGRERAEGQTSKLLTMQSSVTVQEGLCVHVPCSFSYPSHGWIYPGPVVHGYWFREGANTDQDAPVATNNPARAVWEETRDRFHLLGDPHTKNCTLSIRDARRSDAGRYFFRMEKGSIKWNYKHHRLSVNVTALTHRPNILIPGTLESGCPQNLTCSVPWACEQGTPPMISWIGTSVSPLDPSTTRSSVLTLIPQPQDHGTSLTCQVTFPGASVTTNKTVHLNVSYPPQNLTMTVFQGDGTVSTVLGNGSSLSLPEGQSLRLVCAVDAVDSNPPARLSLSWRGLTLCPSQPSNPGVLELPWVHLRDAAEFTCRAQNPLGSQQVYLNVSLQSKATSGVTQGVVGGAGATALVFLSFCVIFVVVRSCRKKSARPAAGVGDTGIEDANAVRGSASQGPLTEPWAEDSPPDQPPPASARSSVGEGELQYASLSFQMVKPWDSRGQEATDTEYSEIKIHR
Compound,Percent Effect [1],Percent Effect [2],Percent Effect [3],Percent Effect [4],Percent Effect (Trypanosoma cruzi),Percent Effect [5],Percent Effect [6],Percent Effect (Homo sapiens),Percent Effect [7],Percent Effect [8],Percent Effect [9]
Cc1noc([C@H]2C[C@@H]3CCN(C(=O)N(C)C)C[C@H]3O2)n1,-0.638%,-2.7%,6.92%,9.3%,-2.25%,0.319%,15.5%,-7.89%,-1.08%,2.56%,0.431%
O=C(CC1CC1)NCc1cn2c(n1)CN(C(=O)c1cccnc1)CC2,-2.41%,8%,8.62%,2.88%,-7.28%,1.17%,2.73%,9.61%,0%,8.97%,3.52%
COCCCC1(CO)CCCN(CCc2ccccc2)C1 (stereo not given),-1.32%,-2.74%,-1.63%,-2.32%,-5.09%,0.909%,-0.887%,-2.97%,1.07%,2.5%,-2.34%
Cc1ccccc1CNc1nc(O)cc(C2CC(=O)N(C)C2)n1 (stereo not given),3.9%,6.76%,3.36%,-2.99%,-44.5%,4.87%,13.1%,8.17%,2.15%,9.09%,-10.8%
O=C(CSc1ccc2c(c1)OCCO2)NS(=O)(=O)C1CCCCC1,-2.58%,-1.39%,3.64%,-7.65%,-6.71%,3.09%,11.4%,9.49%,-1.05%,-5.13%,-0.962%
CC1c2ncc(Cn3cncn3)n2CCN1C(=O)C1CCOCC1 (stereo not given),-4.07%,10.7%,-5.52%,0.0625%,4.83%,-56.5%,5.13%,-14.3%,3.12%,7.5%,-6.18%
COCCN1C[C@@H]2CCCO[C@@H]2[C@H](NC(=O)c2cnccn2)C1,-1.67%,8%,1.63%,1.69%,-2.32%,-45.3%,3.59%,-4.03%,5.21%,-12.5%,-7.48%
COc1cc(OC)c(C2Nc3cc(Cl)ccc3C3=NCCN32)cc1OC (stereo not given),-5.59%,-8%,-2.93%,2.92%,6.89%,-3.5%,1.32%,-10.9%,7.45%,14.1%,-5.67%
CCn1ncnc1C(C)NC(=O)C1CCN(C(C)C)CC1 (stereo not given),-3.72%,5.41%,-4.36%,22.1%,0.0978%,2.73%,15%,-2.01%,9.68%,21%,-5.24%
CC(C)n1ccnc1C1CCCN(c2ccccn2)C1 (stereo not given),-4.71%,5.33%,-0.644%,4%,-2.43%,0%,18.7%,15.1%,3.83%,11.1%,-7.89%
Cn1cc(C(=O)Nc2ccc3c(c2)CN(C(=O)c2ccco2)CC3)nn1,-2.6%,7.79%,7.19%,9.07%,3.65%,-5.81%,7.66%,0.998%,4.23%,11.5%,-7.06%
Cc1nc(C)n(CC2CCCN2Cc2cc(C)on2)n1 (stereo not given),-7.09%,5.2%,-68.4%,-5.71%,-2.06%,3.58%,12.2%,19.8%,0%,7.06%,-23.5%
CCOC(=O)NC(CNC(=O)CCc1ccccn1)CC(C)C (stereo not given),-7.25%,0%,0.68%,-3.55%,3.62%,2.73%,4.72%,-1.48%,-5.38%,3.7%,-0.238%
CCCNC(=O)c1cc2c(nc1O)CCC(C)C2 (stereo not given),-3.98%,14.7%,2.01%,-2.15%,5.5%,-13.9%,9.06%,-2.51%,6.35%,10.3%,-8.5%
CN1CC(=O)N(c2cccc(F)c2)CC12CCNC2 (stereo not given),-5.9%,0%,3.44%,-2.82%,-3.03%,-4.78%,10.7%,12.5%,-1.08%,5.13%,1.85%
CCc1ncc(C(=O)N2CCCCC2Cn2cccn2)s1 (stereo not given),-0.823%,0%,2.6%,-4.33%,-3.44%,1.66%,-4.13%,7.71%,2.97%,-23.2%,10.1%
CCOC(=O)C1CCN(C(=O)Cn2ccc3cc(Br)ccc32)CC1,-3.71%,14.7%,-7.58%,-2.58%,6.29%,-0.88%,9.43%,4.34%,1.06%,10.3%,-13.5%
Cc1cnn(CC2CCCN2C(=O)c2cccc(-n3cnnn3)c2)c1 (stereo not given),-0.0058%,2.53%,6.56%,4.88%,-1.79%,6.08%,-0.573%,13.2%,2.46%,1.27%,-1.78%
CC1c2ncc(COc3cccnc3)n2CCN1C(=O)Cc1ccco1 (stereo not given),-6.11%,6.67%,2.02%,6.28%,-2.36%,-3.7%,6.84%,-8.23%,2.12%,7.69%,0.38%
Cc1ccc(C(=O)NC2CCN(Cc3noc(CC(C)C)n3)CC2)s1,-4.45%,2.6%,3.54%,0.891%,-8.75%,-8.28%,8.82%,29.7%,-3.23%,1.24%,-1.38%
